PvdQ inh: P. aeruginosa PvdQ acylase inhibitors, primary screen, biochemical, fluorescence, plate reader and imaging, single point | inhibition, % at 10 µM | PvdQ acylase [Pseudomonas aeruginosa LESB58] | 0.063% of 340,000 active | purified PvdQ acylase; in the data active = inhibition above about 30%, passing the limit was not always enough; inconclusive = no clear call, values can overlap the other calls;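 also: 0% = vehicle neutral wells and 100% = reference inhibitor wells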
DENV2 CPE rescue: inhibitors of DENV2 cytopathic effect, primary screen, cell-based, plate reader, single concentration; 1.7% of 350,000 active; CPE inhibition, % at 9.99 µM; DENV2-infected cells, cytopathic effect rescue; in the data active = CPE inhibition above about 20%, passing the limit was not always enough; inconclusive = no clear call, values can overlap the other calls; tested in BHK-21 cells;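 also: 0% = median of neutral control wells and 100% = median of positive control wells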
PGC1a acetyl inh: inhibitors of PGC1a acetylation signal, primary screen, cell-based, U2OS, AlphaScreen, inhibitor mode; AlphaScreen anti-acetyl-lysine; with virally co-expressed GCN5 acetyltransferase; inhibition, % at 15.6 µM; 0.17% of 350,000 active;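 active = every replicate shows inhibition of at least 40%; inconclusive = mean inhibition at least 40% but some replicate below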;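 also: 0% = neutral control wells and 100% = positive control wells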
miR-122 sensor: miR-122 Renilla sensor signal increase in Huh7, primary screen, miR-122 inhibitor project, cell-based, single point, plate reader | Huh7 miR-122 Renilla luciferase sensor, 48 h; neutral wells = 0, positive control = 100 | activation (reporter increase), % at 12.5 µM | 0.3% of 340,000 active | AID 602342, 2012;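 active = mean replicate activation score at least 90 and every replicate individually at or above 90; inconclusive = only one of the two criteria met; inactive = neither criterion met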;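 also: higher luciferase means less miR-122 activity so hits act as miR-122 inhibitors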
C2C12 statin: suppressors of statin myotoxicity in C2C12 myotubes, primary screen, cell-based, single point, plate reader; 0.78% of 330,000 active; rescue of ATP level, % at 7.49 µM; AID 602340, 2012; C2C12 myotubes + simvastatin, ATP luminescence, 48 h; scaled: DMSO 0, geranylgeraniol control 100;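 active = mean ATP rescue above about 67%, or every replicate alone reaching that limit, limit read from the data, passing the limit was not always enough; inconclusive = no clear call, values can overlap the other calls; inactive = mean under the limit and some replicate under it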;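 also: myotubes were challenged with 10 µM simvastatin during compound exposure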
The depositor's hits bear a star; ? = inconclusive; · = no result given; [ ] = dose if it differs, or a comment. The list is not random: actives were taken first. Their share in the collection is about 2.2%.

SMILES	PvdQ inh	DENV2 CPE rescue	PGC1a acetyl inh	miR-122 sensor	C2C12 statin
Cc1ccc(C)c(NS(=O)(=O)c2cc(C(=O)NCc3ccncc3)ccc2C)c1	4	98*	4	56	3
CO[C@@H]1CN(C)C(=O)c2ccc(NC(=O)Cc3ccccc3)cc2OC[C@@H](C)N(C)C[C@H]1C	·	18	14	·	-13
O=C(Cc1ccccc1)N1CC[C@@H]2[C@@H](CO)Nc3ccc(-c4cccc(F)c4)cc3[C@@H]21	·	-7	-5	109*[16.7 µM]	-5
CCCCCCCCN1C(=O)[C@H](CC(=O)NCCC(C)C)C[C@@]2(C(=O)OCC)CCCC=C12	·	20*	·	·	·
CC(C)NC(=O)N(C)C[C@H]1Oc2ncc(C#CC3(O)CCCC3)cc2C(=O)N([C@@H](C)CO)C[C@@H]1C	·	32*	2	13[16.7 µM]	-4
COc1ccc(-c2sc(Nc3ccccc3)n[n+]2-c2ccccc2)cc1Br	-25	·	-2	6	4
C[C@H](CO)N1C[C@H](C)[C@@H](CN(C)S(=O)(=O)c2ccc(F)cc2)Oc2ccc(NC(=O)Cn3cnnn3)cc2C1=O	·	-5	-5	9[16.7 µM]	21
Cc1ccc(-n2c(SCC(=O)NC3CCS(=O)(=O)C3)nc3ccccc3c2=O)c(C)c1 (stereo not given)	·	38*	4	3	3
C[C@@H]1CN([C@H](C)CO)C(=O)c2cccc(NS(=O)(=O)c3cn(C)cn3)c2O[C@H]1CN(C)C(=O)Nc1ccc2c(c1)OCO2	·	72*	10	-2[16.7 µM]	30
CC(=O)Nc1cc(S(=O)(=O)Nc2cccc(C)c2)c(C)cc1C	-13	·	41	144*	11
Cc1nc(S(=O)(=O)N[C@H]2CCN(Cc3ccc(OCCO)cc3)C2)cn1C	·	3	·	·	·
C[C@@H]1CN([C@@H](C)CO)C(=O)Cc2cc(NC(=O)Cc3cn(C)c4ccccc34)ccc2O[C@@H]1CN(C)Cc1ccc(C(F)(F)F)cc1	·	77*	-6	21[16.7 µM]	10
Cc1cc(C)nc(SCc2ccc([N+](=O)[O-])cc2)n1	-12	-7	·	·	·
CCOc1ccccc1N(CC(=O)Nc1cccc(OC)c1)S(=O)(=O)c1ccccc1	-16	-4	-2	8	8
COc1ccc2c3c([nH]c2c1)[C@H](CO)N(C(=O)CN(C)C)CC31CCN(Cc2ccccc2Cl)CC1	·	8	-34	·	·
C[C@@H]1CCCCO[C@H](CN(C)C(=O)Cc2ccccc2)[C@@H](C)CN([C@H](C)CO)C(=O)c2cc(NC(=O)Nc3ccc(F)cc3)ccc2O1	·	-4	13	14[16.7 µM]	·
C[C@H]1CN([C@@H](C)CO)C(=O)Cc2cc(NC(=O)Nc3ccc(F)cc3)ccc2O[C@H]1CN(C)Cc1ccc(C(=O)Nc2ccccc2N)cc1	·	-6	-10	·	·
N#C[C@@H]1[C@H](c2ccc(C#Cc3ccccc3F)cc2)[C@@H](CO)N1C(=O)C1CC1	·	82*	-10	·	0
Cc1noc(C)c1S(=O)(=O)Nc1ccc2c(c1)C(=O)N([C@@H](C)CO)C[C@H](C)[C@@H](CN(C)C(=O)Nc1ccc(C(F)(F)F)cc1)O2	·	?	-3	7[16.7 µM]	·
CCS(=O)(=O)Nc1ccc2c(c1)C(=O)N(C)C[C@H](OC)[C@@H](C)CN(C(=O)C1CCC1)[C@@H](C)CO2	·	5	-6	·	-4
O=C(C1CC1)N1CC[C@H]2[C@H](CO)Nc3ccc(-c4cccc(F)c4)cc3[C@H]21	·	32*	2	7[16.7 µM]	-3
COc1ccc(CCNS(=O)(=O)c2ccc(N3CCCC3=O)cc2)cc1	0	·	-3	17	-5
COC(=O)c1cccc(OCC(O)Cn2ccnc2)c1 (stereo not given)	-5	·	8	10	109*
CC(C)C(=O)Nc1ccc2c(c1)C(=O)N(C)[C@H]1CC[C@H](CC(=O)NCC3CC3)O[C@H]1CO2	·	-10	-1	33[16.7 µM]	-5
COc1ccc(NC(=O)N2CC[C@@H]3[C@@H](CO)N(C)c4ccc(Br)cc4[C@@H]32)cc1	·	54*	-3	6[16.7 µM]	-12
SMILES	PvdQ inh	DENV2 CPE rescue	PGC1a acetyl inh	miR-122 sensor	C2C12 statin
CSc1ccc(CNc2ccccn2)cc1	13	·	-4	-5	82*
C/C=C/C=C/C(=O)N1CC2(CC(c3cccc(NC(=O)/C=C/C)c3)=NO2)C[C@@H]1C(N)=O (stereo not given in full)	-3	29*	·	-5	-5
O=C(c1cccnc1)N1CC2(C1)[C@H](c1ccccc1)[C@@H](CO)N2Cc1ccccc1	·	108*	0	·	·
C[C@@H]1CCCCO[C@H](CN(C)C(=O)Nc2ccccc2)[C@H](C)CN([C@H](C)CO)C(=O)c2cc(NS(=O)(=O)c3cccs3)ccc2O1	·	8	1	-5[16.7 µM]	·
CCCC(=O)Nc1ccc2c(c1)C(=O)N(C)C[C@H](OC)[C@@H](C)CN(C(=O)CC)[C@H](C)CO2	·	·	-13	5[16.7 µM]	-5
CCS(=O)(=O)N1CCCCN2[C@H](C1)[C@@H](c1ccc(-c3ccc(C#N)cc3)cc1)[C@@H]2CO	·	41*	9	43[16.7 µM]	-15
C[C@@H]1CN([C@H](C)CO)C(=O)Cc2cc(NC(=O)c3ccncc3)ccc2O[C@H]1CN(C)C(=O)Nc1ccc(C(F)(F)F)cc1	·	23*	0	1[16.7 µM]	-1
O=C1CSC(=Nc2ccccc2)N1	-6	·	6	-1	95*
Cc1ccc(CC2CC(=O)N(CCc3ccc4c(c3)OCO4)C2=O)cc1 (stereo not given)	-11	·	5	-4	147*
COc1ccc([Si](C)(C)[C@@H]2[C@@H](CCO)O[C@]3(C(=O)N(Cc4ccc(NC(C)=O)cc4)c4ccccc43)[C@H]2C)cc1	·	20*	9	·	·
CN(C)Cc1ccccc1CNC(=O)c1cccc(S(=O)(=O)Nc2ccc3c(c2)OCO3)c1	·	-2	-4	117*	-11
COc1cccc(-c2ccc3c(c2)[C@H]2[C@H](CCN2C(=O)CN2CCOCC2)[C@H](CO)N3)c1	·	?	-7	-7[16.7 µM]	-9
COc1ccc(CN(C)C[C@H]2OCCCC[C@@H](C)Oc3ccc(NS(=O)(=O)c4ccccc4)cc3C(=O)N([C@@H](C)CO)C[C@H]2C)cc1	·	34*	-1	-1[16.7 µM]	·
C[C@@H]1CN([C@@H](C)CO)C(=O)c2cc(NS(=O)(=O)c3ccccc3)ccc2O[C@H]1CN(C)C(=O)Nc1ccc2c(c1)OCO2	·	6	-9	2[16.7 µM]	·
O=C(OCc1nc2ccccc2s1)c1ccc(Br)o1	11	4	9	8	·
O=S(=O)(c1ccccc1C(F)(F)F)N1CCN(S(=O)(=O)c2ccccc2C(F)(F)F)CC1	-13	·	5	2	113*
C[C@H](CO)N1C[C@H](C)[C@H](CN(C)C(=O)C2CC2)Oc2cc(-c3ccccc3)ccc2S1(=O)=O	·	·	-19	-1[16.7 µM]	2
C[C@H](CO)N1C[C@H](C)[C@@H](CN(C)Cc2cncnc2)Oc2ncc(C#CC(C)(C)O)cc2C1=O	·	-5	-2	2[16.7 µM]	-7
C[C@@H]1CN([C@H](C)CO)C(=O)Cc2cc(NC(=O)Nc3ccc(F)cc3)ccc2O[C@H]1CN(C)Cc1ccc(C(F)(F)F)cc1	·	7	-7	-6[16.7 µM]	37
COc1ccc(CN2[C@@H](CO)[C@@H]3c4ccccc4NC[C@@H]32)cc1	·	66*	4	-14[16.7 µM]	15

Compound activity as filed in PubChem.
